Experimental data as given in the supplement of paper PMC3545927.
The list shows a part of the results. The true hit rate is not given.

Molecular target: furin, P09958
Assay: furin cleavage Z-score vs untreated control; higher = more cleavage, active = 3.5 or more, inactive = 1 or less, 8 variable residues between constant flanks
Method in brief: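 Read counts from sequencing released DNA gave abundance for each bead-bound 8-mer peptide–cDNA fusion cut by purified furin over 7.5, 15 or 30 min. The cleavage Z-score compares log counts with furin-free reactions after lowess adjustment and median absolute deviation scaling.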
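Further: purified furin at 1:10 enzyme:substrate in 50 mM HEPES pH 7.5.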

Sequence of furin, P09958 (P09958 whole entry): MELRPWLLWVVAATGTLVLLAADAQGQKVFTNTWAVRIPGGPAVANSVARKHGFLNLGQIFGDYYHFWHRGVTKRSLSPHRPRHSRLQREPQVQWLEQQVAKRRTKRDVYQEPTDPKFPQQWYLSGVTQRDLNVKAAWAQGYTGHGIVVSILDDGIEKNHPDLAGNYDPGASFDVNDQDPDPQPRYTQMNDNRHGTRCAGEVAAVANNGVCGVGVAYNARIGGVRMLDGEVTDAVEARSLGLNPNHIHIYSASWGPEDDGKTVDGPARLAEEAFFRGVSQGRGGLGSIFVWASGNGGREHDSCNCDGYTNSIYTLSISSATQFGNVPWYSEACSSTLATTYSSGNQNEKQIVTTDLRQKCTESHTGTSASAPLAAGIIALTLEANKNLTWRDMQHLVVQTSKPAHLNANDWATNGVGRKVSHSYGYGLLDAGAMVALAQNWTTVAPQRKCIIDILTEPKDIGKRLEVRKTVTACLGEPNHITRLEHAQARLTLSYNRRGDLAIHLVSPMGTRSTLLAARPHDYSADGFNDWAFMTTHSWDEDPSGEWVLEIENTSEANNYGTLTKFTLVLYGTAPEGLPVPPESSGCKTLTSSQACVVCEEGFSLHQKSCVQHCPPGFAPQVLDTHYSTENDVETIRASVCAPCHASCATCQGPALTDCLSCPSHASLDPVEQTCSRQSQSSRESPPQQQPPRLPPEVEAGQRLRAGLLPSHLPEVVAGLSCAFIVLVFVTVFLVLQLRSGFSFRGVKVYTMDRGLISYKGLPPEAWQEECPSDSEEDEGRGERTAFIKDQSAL

| Sequence | furin cleavage Z-score (7.5 min) | furin cleavage Z-score (15 min) | furin cleavage Z-score (30 min) |
| --- | --- | --- | --- |
| CAAEVIAPAVAGNASASA [HC1032] | -0.225 (inactive) | -0.402 (inactive) | -0.162 (inactive) |
| CAVVCCSWSYAGNASASA [HC2048] | -1.44 (inactive) | -0.879 (inactive) | -0.0857 (inactive) |
| CANDSRLKRQAGNASASA [FS-1038] | 6.07 (active) | 5.6 (active) | 6.15 (active) |
| CANDSRHLRNAGNASASA [FS-1647] | 0.543 (inactive) | 0.626 (inactive) | 1.57 |
| CAILWRLKRQAGNASASA [FS-1215] | 10.9 (active) | 9.84 (active) | 7.41 (active) |
| CALNKSFRRAAGNASASA [FS-354] | 0.697 (inactive) | -0.445 (inactive) | 1.37 |
| CAFRARFRRLAGNASASA [FS-526] | 10.4 (active) | 12.1 (active) | 9.87 (active) |
| CAFSHRQVRYAGNASASA [FS-929] | 0.403 (inactive) | 1.8 | 2.61 |
| CAVVCRSMSYAGNASASA [HC90] | 1.85 | 0.752 (inactive) | 0.571 (inactive) |
| CANRARFRRAAGNASASA [FS-64] | 8.77 (active) | 9.51 (active) | 7.84 (active) |
| CAFRARQIRYAGNASASA [FS-419] | 2.8 | 5.19 (active) | 2.15 |
| CADCTTPCSGAGNASASA [HC1951] | 0.95 (inactive) | 0.00642 (inactive) | 1.2 |
| CAMEECSQVLAGNASASA [HC1750] | 1.44 | -0.739 (inactive) | 1.26 |
| CAVPYFVRVQAGNASASA [HC615] | -1.87 (inactive) | 0.165 (inactive) | -0.325 (inactive) |
| CALPYLVAYQAGNASASA [HC952] | 0.718 (inactive) | -1.65 (inactive) | -1.41 (inactive) |
| CAVPERCRRQAGNASASA [FS-1580] | 6.62 (active) | 9.1 (active) | 6.98 (active) |
| CAFLTRVEAQAGNASASA [HC585] | -0.981 (inactive) | 1.44 | -1 (inactive) |
| CAVGDLCGSVAGNASASA [HC299] | -0.438 (inactive) | -0.375 (inactive) | 1.2 |
| CACSTRVRRQAGNASASA [FS-120] | 11 (active) | 8.81 (active) | 7.5 (active) |
| CALPKRVRRQAGNASASA [FS-1029] | 11.3 (active) | 12.3 (active) | 8.74 (active) |
| CATTPCSPSWAGNASASA [HC1899] | 0.637 (inactive) | 0.489 (inactive) | -0.787 (inactive) |
| CAPEFFTELDAGNASASA [HC1220] | -0.864 (inactive) | -0.533 (inactive) | -1.32 (inactive) |
| CALQERVPRDAGNASASA [FS-1366] | 7.28 (active) | 7.82 (active) | 7.62 (active) |

| Sequence | furin cleavage Z-score (7.5 min) | furin cleavage Z-score (15 min) | furin cleavage Z-score (30 min) |
| --- | --- | --- | --- |
| CAAVQRVPRDAGNASASA [FS-1312] | 6.89 (active) | 6.58 (active) | 5.33 (active) |
| CAQRQPFPRDAGNASASA [FS-951] | 0.0863 (inactive) | 0.099 (inactive) | -1.03 (inactive) |
| CAFVQRVFRDAGNASASA [FS-776] | -0.109 (inactive) | -0.244 (inactive) | 0.515 (inactive) |
| CAVVCCWMSYAGNASASA [HC107] | -0.895 (inactive) | 0.873 (inactive) | -1.73 (inactive) |
| CASQPCSAHLAGNASASA [HC2502] | -0.0566 (inactive) | 0.435 (inactive) | 0.0846 (inactive) |
| CARARRGGGSAGNASASA [FS-2645] | -0.34 (inactive) | -0.574 (inactive) | 0.0356 (inactive) |
| CARARRGPSPAGNASASA [FS-2131] | -1.25 (inactive) | -0.123 (inactive) | -0.828 (inactive) |
| CARARRGLRGAGNASASA [FS-1817] | 1.71 | 0.637 (inactive) | 3.32 |
| CARARRSASPAGNASASA [FS-2481] | 8.11 (active) | 8.29 (active) | 5.23 (active) |
| CARARRDAGPAGNASASA [FS-3150] | 10.1 (active) | 11.6 (active) | 7.77 (active) |
| CARARRGTSGAGNASASA [FS-2646] | 3.84 (active) | 5.25 (active) | 5.55 (active) |
| CARARRDHFSAGNASASA [FS-2642] | 1.38 | 1.33 | 3.76 (active) |
| CARHYKSASPAGNASASA [FS-1718] | -1.62 (inactive) | -1.27 (inactive) | -1.9 (inactive) |
| CANTPCSAHLAGNASASA [HC2481] | -0.479 (inactive) | -0.245 (inactive) | 0.352 (inactive) |
| CAMEECSWHLAGNASASA [HC1728] | -0.727 (inactive) | 1.63 | 1.16 |
| CAGNASRCWVAGNASASA [HC277] | -0.19 (inactive) | 0.165 (inactive) | -0.828 (inactive) |
| CARARRGVEVAGNASASA [FS-2647] | 4.52 (active) | 5.87 (active) | 6.09 (active) |
| CAQLPCEPEPAGNASASA [HC1240] | 0.775 (inactive) | -0.524 (inactive) | -0.783 (inactive) |
| CAFFSVLIARAGNASASA [HC1585] | -2.48 (inactive) | -0.777 (inactive) | -0.815 (inactive) |
| CAYLLRRRRNAGNASASA [FS-1620] | 5.7 (active) | 4.73 (active) | 3.09 |
| CAYLLPRRGPAGNASASA [HC178] | -0.496 (inactive) | -0.768 (inactive) | -0.313 (inactive) |
| CAHLSRRRRNAGNASASA [FS-1007] | 11.1 (active) | 9.66 (active) | 7.89 (active) |
